Assay results from PubChem BioAssay.
Calls of active or inactive are those of the source.

tested on: not listed separately; experiment: budding yeast growth modifiers under rapamycin – strain BY4716, OD600, 96 h, primary screen (AID 1091); note: test concentration not given here; conditions: S. cerevisiae BY4716 + rapamycin, higher = more signal, called active from +8 up or from −8 down

Row | SMILES | z-score
1 | CC(C)Cc1ccc(CN2CC[C@@H](NC(=O)Nc3ccccc3)C2)cc1 | -4.26 (inactive)
2 | C=CCC(OC(C)=O)[C@@H]1[C@@H](N(Cc2cc3ccccc3o2)C(=O)c2ccc(-c3ccccc3)cc2)c2cc(OCCCO)ccc2N1C(=O)c1ccc2ccccc2c1 (stereo partly drawn) | 1.03 (inactive)
3 | Cc1ccc(S[C@]2(C(=O)O)CC(=O)N(Cc3ccccc3Cl)[C@@H]2c2ccc(CO)cc2I)cc1 | 1.21 (inactive)
4 | COCCCNC(=O)[C@@]1(Sc2ccc(C)cc2)CC(=O)N(C2CCCCC2)[C@@H]1c1ccc(CO)cc1 | -0.874 (inactive)
5 | COCC1=C2[C@@H](CCc3ccccc3)OB(O)C[C@@H]2[C@@H]2C(=O)C=CC(=O)[C@@H]2C1 | -0.288 (inactive)
6 | COc1ccc([Si](C)(C)[C@@H]2[C@@H](CCn3cc([C@H](O)c4ccccc4)nn3)O[C@]3(C(=O)N(Cc4ccc(N5CCC5=O)cc4)c4ccccc43)[C@H]2C)cc1 | 3.51 (inactive)
7 | CCOc1cc(C(O)C2C=CC3C(=O)N(C)C(=O)C3N2Nc2ccccc2)ccc1O (stereo not drawn) | 1.97 (inactive)
8 | C=C(C(=O)CC[C@@H](OC(C)=O)c1ccc(CO)o1)C(C)C | -0.561 (inactive)
9 | CC(=O)NCCCC[C@@H]1NC(=O)[C@@H]2C[C@H](C(=O)NCCCC[N+](C)(C)C)[C@H](c3ccc(O)cc3)N2C1=O | -1.29 (inactive)
10 | CCOC(=O)C1CCCCN1 (stereo not drawn) | 0.363 (inactive)
11 | C=CCOC(=O)[C@H]1[C@@H]2C(=O)O[C@@H](c3ccccc3)[C@@H](c3ccccc3)N2[C@@H](c2ccc(OCCOC(=O)[C@@H]3C[C@@H]4C(=O)N[C@@H](CCCCN(C)C)C(=O)N4[C@@H]3c3ccc(O)cc3)cc2)[C@]12C(=O)Nc1ccccc12 | 0.436 (inactive)
12 | CCCC[C@@H]1C[C@H]1[C@@H](NC(=O)c1cccs1)c1ccc(C(F)(F)F)cc1 | -0.0454 (inactive)

target: Torsin-1A-interacting protein 2 (Homo sapiens) (UniProt Q8NFQ8); experiment: small molecules binding lysate-expressed LULL1 – cell lysate, human LULL1 lysate, 635/667 nm fluorescence, primary screen (AID 1092); conditions: small-molecule microarray, hLULL1 lysate binding, 635 nm fluorescence; higher = more signal;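 note: probe is lysate of COS7 cells overexpressing human LULL1; score merges per-feature 667 nm fluorescence with signal-to-noise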
Sequence (Q8NFQ8 whole entry, looked up): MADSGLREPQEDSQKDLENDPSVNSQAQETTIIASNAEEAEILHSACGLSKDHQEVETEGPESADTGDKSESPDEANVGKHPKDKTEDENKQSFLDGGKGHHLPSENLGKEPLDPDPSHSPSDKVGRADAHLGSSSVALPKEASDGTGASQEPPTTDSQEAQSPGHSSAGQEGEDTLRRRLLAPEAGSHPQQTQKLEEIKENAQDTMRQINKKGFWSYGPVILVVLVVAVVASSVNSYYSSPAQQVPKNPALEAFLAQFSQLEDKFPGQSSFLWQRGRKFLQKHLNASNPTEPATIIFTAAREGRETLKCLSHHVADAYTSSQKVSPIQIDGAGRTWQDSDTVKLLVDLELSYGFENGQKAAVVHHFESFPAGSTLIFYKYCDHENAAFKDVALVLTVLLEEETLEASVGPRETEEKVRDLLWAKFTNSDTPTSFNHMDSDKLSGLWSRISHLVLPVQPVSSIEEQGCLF

Row | SMILES | composite z-score
13 | [N-]=[N+]=Nc1ccccc1[C@H]1OC(c2ccc(OCCCO)cc2)=N[C@@]1(Cc1ccccc1)C(=O)N1CCCCC1 | 3.29
14 | CCCNC(=O)[C@@]1(c2ccc([N+](=O)[O-])cc2)CC(=O)N(C2CCCCC2)[C@@H]1c1ccc(CO)cc1 | 2.8
15 | CN1C(=O)C2C=CC(C(O)c3ccccn3)N(N(c3ccccc3)c3ccccc3)C2C1=O (stereo not drawn) | 1.87
16 | COCCOC(=O)N1C(=O)[C@@]2(c3cc(C#CC4=CCCCC4)ccc31)[C@H](c1ccc(O)cc1)N1[C@H](c3ccccc3)[C@H](c3ccccc3)OC(=O)[C@H]1[C@@H]2C(=O)N1CCN(c2ncccn2)CC1 | -0.142
17 | C[N+](C)(C)CCCCCCNC(=O)[C@H]1C[C@H]2C(=O)N[C@@H](Cc3ccccc3)C(=O)N2[C@H]1c1ccc(O)cc1 | 2.56
18 | O=C1NC(=O)C2C1C=CC(C(O)c1cccc3ccccc13)N2Nc1ccc(Cl)cc1Cl (stereo not drawn) | 3.04
19 | COC(=O)[C@@]1(Cc2ccc(F)cc2)[C@H]2c3cc(C(=O)N4CCCC4)n(CCc4ccc(O)c(O)c4)c3C[C@H]2CN1C(=O)c1ccccc1 | 3.22
20 | O=C(CS)NCCCCCCNC(=O)[C@H]1C[C@H]2C(=O)N[C@@H](Cc3ccccc3)C(=O)N2[C@H]1c1ccc(O)cc1 | 1.91
21 | C#CCN([C@@H](Cc1ccc(O)cc1)C(=O)OC)[C@@H](/C=C/C1CC1)[C@H](O)Cc1ccccc1 | -0.0965
22 | CCOC(=O)c1ccc(NC(=O)O[C@H]2[C@H](OC(=O)Nc3ccc4c(c3)OCO4)[C@@H](OC(=O)Nc3ccc4c(c3)OCO4)[C@@H](OC)O[C@@H]2CO)cc1 | 3.27
23 | O=c1n(-c2ccccc2)c(=O)n2n1CC(COc1ccccc1)=C([C@H](O)CCc1ccccc1)[C@@H]2CO | -0.173
24 | COc1ccc([Si](C)(C)[C@@H]2[C@@H](CC(=O)N3Cc4ccccc4C[C@H]3CO)O[C@]3(C(=O)N(Cc4cccc(N5C(=O)c6cccc7cccc5c67)c4)c4ccccc43)[C@H]2C)cc1 | 1.6
25 | CN(C)C(=O)[C@]1(CCS(=O)(=O)c2ccccc2)N=C(c2ccc(OCCCO)cc2)O[C@@H]1c1ccccc1N=[N+]=[N-] | 3.78
26 | COC(=O)[C@@]1(Cc2ccc(OC)cc2)[C@H]2c3cc(C(=O)N4CCCC4)n(Cc4c(-c5ccccc5)noc4C)c3C[C@H]2CN1C(=O)c1ccccc1 | 3.31
27 | O=C1O[C@H](c2ccccc2)[C@H](c2ccccc2)N2[C@H]1[C@@H](C(=O)O)[C@]1(C(=O)Nc3ccc(C#CC4=CCCCC4)cc31)[C@H]2c1ccc(O)cc1 | 2.65
28 | COc1cc2c(cc1OC)CN(C(=O)[C@@H]1[C@H]3C(=O)O[C@H](c4ccccc4)[C@H](c4ccccc4)N3[C@H](c3ccc(OCCO)cc3)[C@@]13C(=O)Nc1ccccc13)CC2 | 3
29 | COC(=O)[C@@]1(Cc2ccccc2)[C@H]2c3cc(C(=O)N(C)C)n(CCN4CNCC4=O)c3C[C@H]2CN1C(=O)c1ccccc1 | 1.42
30 | CN(C)c1ccc(C(O)C2C=CC3C(=O)N(c4ccccc4)C(=O)C3N2Nc2ccc([N+](=O)[O-])cc2)cc1 (stereo not drawn) | 2.98

Row | SMILES | composite z-score
31 | C=C(C)c1cc2c(c(CCCCCC)n1)[Si](C(C)C)(C(C)C)OC2 | -1.03
32 | O=C1O[C@@H](c2ccccc2)[C@@H](c2ccccc2)N2[C@@H](c3ccc(O)cc3)[C@]3(C(=O)Nc4ccc(C#CC5(O)CCCCCC5)cc43)[C@@H](C(=O)NC[C@H](O)c3ccccc3)[C@H]12 | 2.05
33 | COCCCNC(=O)[C@@]1(Cc2ccccc2N=[N+]=[N-])N=C(c2ccc(OCCCO)cc2)O[C@H]1c1ccccc1 | 3.1
34 | O=C1O[C@H](c2ccccc2)[C@H](c2ccccc2)N2[C@H]1[C@@H](C(=O)Nc1nc3ccccc3s1)[C@]1(C(=O)Nc3ccc(C#CCCO)cc31)[C@H]2c1ccc(O)cc1 | 2.39
35 | COC(=O)[C@@]1(Cc2ccccc2)[C@H]2c3cc(C(=O)N(C)C)n(CCc4ccc(O)c(OC)c4)c3C[C@H]2CN1C(=O)c1ccccc1 | 0.47
36 | O=C1OCC=C[C@H]2OC34C=CCN(c5ccc(Cl)cc5)C(=O)[C@H]3N(CCO)C(=O)[C@@H]4[C@@H]12 (stereo partly drawn) | 2.87
37 | CC(C)Cc1ccc(CN2CC[C@@H](NC(=O)Nc3ccccc3)C2)cc1 | -0.389
38 | C=CCC(OC(C)=O)[C@@H]1[C@@H](N(Cc2cc3ccccc3o2)C(=O)c2ccc(-c3ccccc3)cc2)c2cc(OCCCO)ccc2N1C(=O)c1ccc2ccccc2c1 (stereo partly drawn) | 1.1
39 | Cc1ccc(S[C@]2(C(=O)O)CC(=O)N(Cc3ccccc3Cl)[C@@H]2c2ccc(CO)cc2I)cc1 | 0.198
40 | COCCCNC(=O)[C@@]1(Sc2ccc(C)cc2)CC(=O)N(C2CCCCC2)[C@@H]1c1ccc(CO)cc1 | 2.96
41 | COCC1=C2[C@@H](CCc3ccccc3)OB(O)C[C@@H]2[C@@H]2C(=O)C=CC(=O)[C@@H]2C1 | 1.32
42 | COc1ccc([Si](C)(C)[C@@H]2[C@@H](CCn3cc([C@H](O)c4ccccc4)nn3)O[C@]3(C(=O)N(Cc4ccc(N5CCC5=O)cc4)c4ccccc43)[C@H]2C)cc1 | 0.309
43 | CCOc1cc(C(O)C2C=CC3C(=O)N(C)C(=O)C3N2Nc2ccccc2)ccc1O (stereo not drawn) | 1.84
44 | C=C(C(=O)CC[C@@H](OC(C)=O)c1ccc(CO)o1)C(C)C | 0.288
45 | CC(=O)NCCCC[C@@H]1NC(=O)[C@@H]2C[C@H](C(=O)NCCCC[N+](C)(C)C)[C@H](c3ccc(O)cc3)N2C1=O | 1.46
46 | CCOC(=O)C1CCCCN1 (stereo not drawn) | 1.16
47 | C=CCOC(=O)[C@H]1[C@@H]2C(=O)O[C@@H](c3ccccc3)[C@@H](c3ccccc3)N2[C@@H](c2ccc(OCCOC(=O)[C@@H]3C[C@@H]4C(=O)N[C@@H](CCCCN(C)C)C(=O)N4[C@@H]3c3ccc(O)cc3)cc2)[C@]12C(=O)Nc1ccccc12 | 2.57
48 | CCCC[C@@H]1C[C@H]1[C@@H](NC(=O)c1cccs1)c1ccc(C(F)(F)F)cc1 | -0.683
